Here are results for 32 molecules from PubChem BioAssay.

Each structure is given as a SMILES string. Several values for one entry are separate records, joined by “and”; a condition that tells them apart may be missing. Equal values may be shown once.

The test can be described thus: compound effects on differentiated 3T3-L1 adipocyte viability – cell-based, 3T3-L1 adipocytes, calcein-AM fluorescence, 48 h, basal, profiling panel (AID 1163). Further: test concentration not given here. As to conditions: 3T3-L1 adipocytes viability, higher = more signal.
Consider `CO[C@H]1COC(=O)CC=C[C@@H](C)COC(=O)[C@H](CCSC)NC(=O)CC=C[C@@H]1C`, for which the z-score is 0.584 and 0.153.
Regarding `C=CCN(CCCCC)C(=O)C1N(C(C)(C)CO)C(=O)C2C(C(=O)O)C3C=CC21O3` (configuration not stated), the z-score was -0.472 and -0.0106.
Consider `C=CCN1C(=O)[C@]2(O[C@H](CCn3cc(CCO)nn3)[C@@H]([Si](C)(C)c3ccc(OC)cc3)[C@@H]2C)c2cc(N3C(=O)c4cccc5cccc3c45)ccc21`, for which the z-score was -1.83 and -2.41.
For the molecule `CCC[C@@H]1C[C@@]1(CCC)[C@@H](NC(=O)c1ccc(-c2ccccc2)cc1)c1cccc(Cl)c1`, the z-score is -0.882 and -0.867.
Consider `C[C@@H]1CC[C@H]2C(=O)O[C@H](CN=[N+]=[N-])CN2[C@H]1c1ccc(Br)cc1`, for which the z-score is -0.805 and -0.0793.
Regarding `C[C@@H]1CN2[C@@H](CC[C@@H](C)[C@@H]2c2ccc(Br)cc2)C(=O)O1`, the z-score is 0.706 and 0.0322.
In the case of `COc1ccc(O[C@H]2C=C[C@@H](c3ccccc3)O[C@@H]2COC(=O)CCC(C)=NO[C@H](C)c2cn([C@H](CO)Cc3ccccc3)nn2)cc1`, the z-score was 0.498 and 0.0533.
With `CON(C)C(=O)c1nnc2c3ccccc3n(S(=O)(=O)c3ccc(C)cc3)c2n1`, the z-score is 0.495 and -0.447.
Next, `COc1ccc(COC(=O)NN=C2C[C@@H](O)[C@@H](O)[C@@H]3[C@@H]4C(=O)N(C(C)(C)C)C(=O)[C@@H]4CC[C@H]23)cc1`: 0.377; `COC(=O)C1=C(C)N(Cc2ccccc2)[C@]23O[C@](C(=O)OC)(C(=O)N2[C@@H]1c1ccccc1)[C@@H](C(=O)OC)[C@H]3C(=O)OC`: -0.0502 and -0.386; `C[C@@H]1CC[C@H]2C(=O)NC[C@@H](O)CN2[C@H]1c1ccc(Br)cc1`: -0.856 and 0.491.
For `C#CCCCON=C1C[C@@H](O)[C@@H](O)[C@@H]2[C@@H]3C(=O)N(C4CCCCC4)C(=O)[C@@H]3CC[C@H]12`, the z-score was -0.277.
`C[C@@H]1CC[C@@H](C(=O)O)N[C@H]1c1ccc(-c2ccco2)cc1`: the z-score was -0.396.
In the case of `C=CCN(C(=O)C1N(C(C)(C)CO)C(=O)C2C(C(=O)O)C3C=CC21O3)C(C)(C)C` (configuration not stated), the z-score was -0.72 and 0.343.
For `C=CCN(C(=O)C(c1cccs1)N(C(=O)/C=C\C(=O)O)c1ccc(CCO)cc1)C(C)(C)C` (configuration not stated), the z-score is -0.589 and -1.1.
On to `Cc1ccc(S(=O)(=O)N[C@H]2COC(=O)[C@@H](Cc3ccccc3)NC(=O)[C@@H](C)COC(=O)CC=C[C@@H]2C)cc1`, for which the z-score was -0.433 and 1.08.
For `CC(C)[Si]1(C(C)C)OCc2cc(CCCc3cc4c(c(CCc5ccccc5)n3)[Si](C(C)C)(C(C)C)OC4)nc(CCc3ccccc3)c21`, the z-score was 0.673 and -0.626.
On to `O=c1n(-c2ccccc2)c(=O)n2n1CC[C@@H]1C(=NOC[C@@H](O)COCc3ccco3)[C@H]3O[C@H]3[C@@H](O)[C@@H]12`, for which the z-score was 0.581 and -0.304.
Turning to `O=C1C[C@]2(c3ccc([N+](=O)[O-])cc3)C(=O)N(Cc3ccccc3)c3cc(CO)ccc3[C@H]2N1C1CCCCC1`, the z-score is 0.43 and 1.53.
For the molecule `CCOC(=O)[C@H](CC(C)C)NC(=O)CCC1CC(OC(=O)NCc2cccc3ccccc23)CC2(CCCC(COC(=O)NCc3ccccc3)O2)O1` (some centres not stated), the z-score is -0.172.
As for `CCOC(=O)c1ccc(NC(=O)O[C@H]2[C@H](OC(=O)Nc3ccccc3)[C@H](OC(=O)Nc3ccccc3)[C@@H](OC)O[C@@H]2CO)cc1`, the z-score is 0.207 and 0.7.
In the case of `CC[C@@H]1C(Sc2ccccc2)C(C(=O)O)[C@H](c2ccc(C)cc2)N1S(=O)(=O)c1ccc(C)cc1` (some centres not stated), the z-score is -0.505 and 0.311.
In the case of `CCCC[C@@H]1CN2[C@@H](CC[C@@H](C)[C@@H]2c2ccc(Br)cc2)C(=O)O1`, the z-score is -0.857 and -0.567.
`C=CCN(CCCCC)C(=O)C(c1cccs1)N(C(=O)/C=C\C(=O)O)c1ccc(CCO)cc1` (configuration not stated): the z-score is -4.27 and -0.651.
`C=C(C)C(=O)OC[C@@H]1CN2[C@@H](CC[C@@H](C)[C@@H]2c2ccc(Br)cc2)C(=O)O1`: the z-score is -0.2.
The same measure for `COC(=O)C1=C2N(Cc3ccccc3)C(C)=C(C(=O)OC)[C@@H](c3ccccc3)N2C(=O)[C@](O)(C(=O)OC)C1`: 0.387 and -1.41; for `C=C[C@@H](C)[C@@H](O)c1ccc(OCCO)cc1`: 0.513 and 0.464; for `C=CCN(Cc1ccccc1)C(=O)C1N(C(C)(C)CO)C(=O)C2C(C(=O)O)C3C=CC21O3` (configuration not stated): -0.355 and 0.134.
For the molecule `C=CCN(C(=O)C1N(C(C)(C)CO)C(=O)C2C(C(=O)O)C3C=CC21O3)c1ccc(OC)cc1` (configuration not stated), the z-score is 0.682 and -0.0179.
For the molecule `COC(=O)c1c2oc(c1C(=O)OC)C(=O)N[C@@H](Cc1ccccc1)Cn1cc(nn1)C1(CCCCC1)NC(=O)N[C@H](CO)CC2`, the z-score was -0.29 and 0.184.
For the molecule `C=C[C@H](C)[C@H](O)c1ccc(O)c2ccccc12`, the z-score is 0.114 and -0.0793.
In the case of `CCOC(=O)C[C@H]1[C@H](OC(=O)c2ccccc2-c2ccccc2)[C@@H](NC(=O)Cc2ccc(OC)cc2)c2cc(OCCCO)ccc2N1C(=O)c1ccc2ccccc2n1`, the z-score is 1.49 and 0.317.
